# Read-outs that look alike come from different tables or passages of the source.
# Legend:
# MAP3K15 = settings: concentration: 1 μM, replicates: in singlicate; n = 1
# MAP3K1 = settings: concentration: 1 μM, replicates: in singlicate; n = 1
# MAP3K2 = settings: concentration: 1 μM, replicates: in singlicate; n = 1
# MAP3K3 = settings: concentration: 1 μM, replicates: in singlicate; n = 1
# MAP3K4 = settings: concentration: 1 μM, replicates: in singlicate; n = 1
# MAP4K2 = settings: concentration: 1 μM, replicates: in singlicate; n = 1
# MAP4K3 = settings: concentration: 1 μM, replicates: in singlicate; n = 1
# MAP4K4 = settings: concentration: 1 μM, replicates: in singlicate; n = 1
# MAP4K5 = settings: concentration: 1 μM, replicates: in singlicate; n = 1
# MAPKAPK2 = settings: n = 1
# [1] = concentration: 1 μM, replicates: in singlicate
# 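Further: KINOMEscan kinase panel screen.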
Compound,%Inh (MAP3K15) [%],%Inh (MAP3K1) [%],%Inh (MAP3K2) [%],%Inh (MAP3K3) [%],%Inh (MAP3K4) [%],%Inh (MAP4K2) [%],%Inh (MAP4K3) [%],%Inh (MAP4K4) [%],%Inh (MAP4K5) [%],%Inh (MAPKAPK2; [1]) [%],%Inh (MAPKAPK2; 1 µM) [%]
COc1cccc(C(=O)Nc2cccc(Oc3ccc4nc(NC(=O)C5CC5)cn4n3)c2)c1,0,9,0,24,10,0,69,48,49,0,–
COc1cccc(NC(=O)NC2CCN(c3ccnc(Nc4cc(OC)c(OC)c(OC)c4)n3)C2)c1 (centres unmarked) [GSK1379763],0,80,3,0,39,0,12,56,81,0,–
Cl.Cl.NCC(NCc1ccc(-c2ccnc3[nH]ccc23)s1)c1ccccc1 (centres unmarked) [GSK1321565],0,0,63,29,0,64,2,0,0,0,–
CN(C)S(=O)(=O)c1cc(-c2ccc3nccc(-c4cccc(S(N)(=O)=O)c4)c3c2)cnc1N [GSK1669921],23,6,0,0,0,13,5,0,0,19,–
Nc1ncc(-c2ccc3nccc(-c4ccncc4)c3c2)cc1S(=O)(=O)N1CCOCC1 [GSK1627798],0,7,19,0,9,0,0,0,3,14,–
COC(=O)Nc1nc2cc(Oc3ccc(NC(=O)Nc4cc(C(F)(F)F)ccc4F)cn3)ccc2[nH]1.Cl.Cl [GW681170],0,11,0,0,9,0,3,3,0,0,–
CCn1c(-c2nonc2N)nc2c(C#CC(C)(C)O)nc(OC[C@H](N)c3ccccc3)cc21 [GSK943949],0,0,57,55,1,19,11,8,40,0,–
Cc1cccc(Nc2nc(N[C@H]3CCNC3)ncc2C(N)=O)c1.Cl [GSK2197149],0,0,88,60,45,88,40,73,33,0,–
NCCCC(NC(=O)c1cc(Br)c(-c2ccnc3[nH]ccc23)s1)c1ccccc1.O=C(O)C(F)(F)F.O=C(O)C(F)(F)F (centres unmarked) [GSK1287544],23,9,24,0,9,31,4,17,2,0,–
O=C(Nc1cccc(-c2nn3ncccc3c2-c2ccnc(Nc3ccccc3)n2)c1)c1c(F)cccc1F [GSK198271],0,3,35,0,35,0,33,33,84,24,–
CCS(=O)(=O)c1ccc(OC)c(Nc2nccc(-c3c(-c4cccc(NC(=O)c5c(F)cccc5F)c4)nn4ncccc34)n2)c1 [GSK326180],0,10,6,0,7,0,22,3,0,34,–
COc1cccc(-c2ccc3c(NC(=O)C4CC4)n[nH]c3n2)c1 [SB-710903],0,35,15,0,32,0,0,53,3,16,–
CCn1c(-c2nonc2N)nc2c(C#CC(C)(C)O)ncc(OCCCCN)c21.O=C(O)C(F)(F)F.O=C(O)C(F)(F)F [GSK507274],3,100,90,81,53,0,0,7,35,–,28
Cc1ccc(S(=O)(=O)Nc2ccc(Nc3nccc(Nc4cccc5[nH]ncc45)n3)cc2)cc1 [GSK581271],0,5,3,0,7,0,34,0,0,0,–
CN1CCN(Cc2cccc(-c3ccc4c(Nc5ccc(Oc6ccccc6)cc5)ccnc4c3)c2)CC1 [GW578342],0,0,0,0,15,0,0,0,0,3,–
Clc1ccc(-c2nn3ncccc3c2-c2ccnc(Nc3ccc4c(c3)OCCO4)n2)cc1 [GW829116],0,0,7,2,0,0,0,12,0,0,–

Compound,%Inh (MAP3K15) [%],%Inh (MAP3K1) [%],%Inh (MAP3K2) [%],%Inh (MAP3K3) [%],%Inh (MAP3K4) [%],%Inh (MAP4K2) [%],%Inh (MAP4K3) [%],%Inh (MAP4K4) [%],%Inh (MAP4K5) [%],%Inh (MAPKAPK2; [1]) [%],%Inh (MAPKAPK2; 1 µM) [%]
O=C(O)C(F)(F)F.O=C(O)C(F)(F)F.O=c1[nH]ccc2nc(N[C@@H]3CCCNC3)nc(Nc3ccc(S(=O)(=O)N4CCOCC4)cc3)c12 [GSK2177277],67,22,100,99.9,0,100,99,97.6,99.8,65,–
CC(C)c1nc(-c2cccc(NS(=O)(=O)c3c(F)cccc3F)c2F)c(-c2ccnc(Nc3ccc(N4CCOCC4)nc3)n2)s1 [GSK2008607],0,15,97.7,80,91.7,0,88,40,88,0,–
COc1cc2c(cc1OCCN1CCNCC1)ncc1c3ccc(C#N)cc3[nH]c21,90.1,33,4,14,7,51,8,32,5,0,–
CSc1cccc2c(-c3ccncn3)c(-c3ccc(F)cc3)nn12 [GW514786],21,14,0,0,0,0,0,2,0,67,–
Cl.c1ccc(-c2ccc3c(Nc4ccc5[nH]ncc5c4)ccnc3c2)nc1 [GW440137],4,22,0,0,4,0,0,0,0,1,–
Cc1ccc(C)c(NC(=O)NC2CCN(c3ccnc(Nc4ccc(F)cc4)n3)C2)c1 (centres unmarked) [GSK1379720],0,0,0,0,18,0,0,0,0,23,–
O=C(Nc1cccc(-c2nn3ccccc3c2-c2ccnc(Nc3cccc(F)c3)n2)c1)c1c(F)ccc(F)c1Cl [GSK357952],66,0,20,7,24,0,1,28,51,14,–
COc1ccc(Nc2nccc(NCCNC(=O)c3cc4ccccc4s3)n2)cc1 [GSK1379896],0,15,0,0,24,0,0,1,8,2,–
Cl.NC(=O)c1cccc(Nc2nccc(Nc3ccc(Oc4c(Cl)cccc4Cl)c(Cl)c3)n2)c1 [GW659009],18,0,0,3,0,10,0,0,0,0,–
Cn1cc(-c2[nH]c3cc(NC(=O)[C@H](N)C4CCCCC4)cc4c3c2C=NNC4=O)cn1,52,35,98.3,94.8,9,97.3,86,48,52,0,–
COc1ccc(Nc2nccc(N3CCC(NC(=O)Nc4cccc(OC)c4)C3)n2)cc1 (centres unmarked) [GSK1379742],0,0,0,0,23,0,5,0,0,9,–
COc1cc(Nc2nccc(N3CCC(NC(=O)c4cc5ccccc5s4)C3)n2)cc(OC)c1OC (centres unmarked) [GSK1379760],0,7,0,11,16,13,8,25,28,0,–
Cc1ccc(C(=O)Nc2ccc(Nc3ccnc4cc(-c5nccs5)ccc34)cc2O)cc1.Cl [GW494702],16,14,0,0,19,0,0,5,71,17,–
Cc1ccc(C(=O)N2CC[C@@H](O)C2)cc1-n1c(C)cc(OCc2ccc(F)cc2F)c(Br)c1=O,0,0,0,0,0,0,0,6,8,0,–
O=C(Nc1cccc(Oc2ccc3nc(NC(=O)C4CC4)cn3n2)c1)c1ccccc1C(F)(F)F,0,0,0,8,26,0,64,8,29,0,–
CC(=O)N1CCN(c2ccc(Nc3nccc(-c4sc(C(C)C)nc4-c4cccc(NS(=O)(=O)c5cccc(Cl)c5)c4)n3)cn2)CC1 [GSK1660437],16,12,0,7,0,8,10,13,54,19,–
